Measured values published in PubChem BioAssay (NCI).
Compounds without any hit were thinned out: in the full panel of roughly 83,000, 20% have a hit.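 The endpoint reported here, percent growth, reads 100 for growth as untreated, 0 for no net growth and -100 for all cells dead.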 Values without a mark were called inactive. Calls of active or inactive are those of the source.

These molecules were tested on NCI-H522 lung (assay: NCI-60 one-dose screen, 48 h (100 = growth as untreated, 0 = no growth, -100 = all killed)). Conditions: 10 µM unless noted.
Experimental: Growth inhibition of the NCI-H522 human Non-Small Cell Lung tumor cell line is measured as a screen for anti-cancer activity. Cells are grown in 96 well plates and exposed to the test compound for 48 hours. Compounds are tested at a single concentration, which is 10^-5 M for most compounds. The reported endpoint is percent growth (GI% or GIPRCNT), where numbers from 0 - 100% represent growth inhibition, and numbers from -100% - 0 represent cell death. For example, a value of 40 represents 60% growth inhibition. A value of 0 means no net growth occurred over the course of the experiment. A value of -40 indicates 40% of cells at the beginning of the experiment died by the end of the experiment. A value of -100 means all cells are dead at the end of the experiment.
NCI-60 Human Tumor Cell Lines Screen was performed using the standard one-dose NCI protocol, which is described in more detail at https://dtp.cancer.gov/discovery_development/nci-60/default.htm.
Compounds with GIPRCNT values below 10 were considered active. Activity score was based on GIPRCNT using the following formula: […]
Score is 0 for GIPRCNT values of 100 or above, 50 for GIPRCNT values of 0, and 100 for GIPRCNT values of -100.
In the case of `O=c1oc2ccc(F)cc2c(=O)n1-c1ccc(F)cc1F`, the growth is reported as -8.1% (active). With `CN1CCN(Cc2ccc(C(=O)Nc3cncc(C#Cc4cnc(N)c5ccccc45)c3)cc2C(F)(F)F)CC1` the growth was -54.3% (active). With `O=C(NC1CCN(Cc2ccccc2)CC1)c1cc2nc(-c3ccc(Cl)s3)cc(C(F)(F)F)n2n1` the growth was -31.9% (active). `CC(=O)c1ccc2oc(=O)n(Cc3ccc(C#N)cc3)c(=O)c2c1` was tested, and the growth was 99.5%. Molecule `c1ccc(-c2ccc(-c3nc4ccccc4[nH]3)cc2)cc1` has a growth of 94.3%. `CCCCN1CCN(c2ccc3nc(-c4ccc5nc(-c6ccc(OCC)cc6)[nH]c5c4)[nH]c3c2)CC1` gave a growth of 68.8%. For `O=C(Nc1ccccc1O)c1ccc(Oc2cccc(C(=O)Nc3ccccc3O)c2)cc1`, the growth was -16% (active). `COc1cc(/C=C2\CN(C)C/C(=C\c3cc(CN4CCOCC4)c(O)c(OC)c3)C2=O)cc(CN2CCOCC2)c1O` was tested, and the growth was 41%. With `COc1ccc2sc3c(NCCCN)nc4ccccc4c3c(=O)c2c1` the growth was 18.7%. With `COc1ccc(Cn2c(Br)c3c(c2-c2cc(OC)c(OC)c(OC)c2)CCc2sc(NC(=O)c4ccc(OC)cc4)nc2-3)cc1` the growth was 85.4%. `Cc1ccc(OCCCCCCNCCO)c(C)c1` was tested, and the growth was -8.65% (active). `Cc1cccc2c(=O)c3c(sc12)c(NCCCNCCO)nc1ccccc13` gave a growth of 58.6%. For `NS(=O)(=O)c1ccc(CCN=C=S)cc1`, the growth was -69.8% (active). With `CCCCc1ccc(NS(=O)(=O)c2cc3c4c(c2)CCN4C(=O)CC3)cc1` the growth was 13.9%. Molecule `COc1cccc2c1C=C1CCCCC3=Cc4c(OC)cccc4OC13O2` has a growth of 32.7%. Molecule `COc1ccc(/C=C/C(=O)c2c(C)nc3ccccc3c2/C=C/c2ccccc2)c(OC)c1` has a growth of 70.5%. `CCN1C(=O)N(c2ccccc2)C2NN=c3s/c(=C4\C(=O)N(C(C)C)c5ccccc54)c(=O)n3C21` (stereo not given) showed a growth of 14.7%. For `O=S(=O)(c1ccc(NC(=S)NC23CC4CC(CC(C4)C2)C3)cc1)N1CCCCC1`, the growth was 74.3%. `NCCNc1nc2ccc(F)cc2c2c(=O)c3cc(F)ccc3sc12` was tested, and the growth was 30.9%. In the case of `O=C(CCc1nnc2sc(-c3ccc(Cl)cc3Cl)nn12)c1nc2ncccc2[nH]1`, the growth is reported as -47.9% (active). `CCn1c(SCC(=O)Nc2cc(C(F)(F)F)ccc2Cl)nc2ccccc2c1=O` showed a growth of 50.7%. `CCN1CCN(C(=S)SCC(=O)Nc2nc3ccc(C)cc3s2)CC1` was tested, and the growth was 29.1%. Molecule `COc1ccc(N)c(-c2cc3c(c4c2[nH]c2ccc(OC)cc24)CCCC3)c1` has a growth of 57.1%. `COC(=O)/C(CCC=C(C)C)=C1\[C@@H](OC(C)=O)C[C@@]2(C)[C@H]1CC(=O)[C@H]1[C@@]3(C)CC[C@H](NCc4ccccc4)[C@@H](C)[C@@H]3CC[C@@]12C` showed a growth of 108%. In the case of `O=C(Nc1ccc(N2CCNCC2)cn1)c1[nH]ncc1Nc1ncnc2sccc12`, the growth is reported as -3.84% (active). `CC(=S)NC(=O)C(=O)/C=C1/NC(=O)C(=O)S1` showed a growth of 105%. `COc1cc(C=C2C(=O)N(C)C(=O)N(C)C2=O)cc(CN2CCCCC2)c1O` was tested, and the growth was 94.3%. With `Clc1ncccc1Nc1ccc2nnc(-c3ccncc3)n2n1` the growth was -58.6% (active). `O=C(CSc1ncccc1C(=O)O)Nc1ccc(Oc2ccccc2)cc1` was tested, and the growth was 105%. `O=C(/C=C/c1ccccc1)c1ccc(Nc2nc(NCCO)nc(Nc3ccc(Cl)cc3)n2)cc1` showed a growth of 83.3%. For `CS(=O)(=O)Nc1ccc(C(=O)NC(C(=O)NO)c2ccc(-c3cccc(F)c3)cc2)cc1` (stereo not given), the growth was 30%. In the case of `O=c1cc(-c2ccccc2)oc2cc(OCc3cn(Cc4ccc(F)cc4)nn3)cc(OCc3cn(Cc4ccc(F)cc4)nn3)c12`, the growth is reported as 17.6%. With `CCN1C(=O)N(CC)C2C1NN=c1s/c(=C3\C(=O)N(C(C)C)c4ccccc43)c(=O)n12` (stereo not given) the growth was -3.38% (active). `CCOC(=O)C1=C(C)N=c2s/c(=C\c3cc(Cl)ccc3O)c(=O)n2C1c1ccc(OC)cc1` (stereo not given) gave a growth of 81%. `O=C(Nc1ccc(N2CCNCC2)cc1)c1[nH]ncc1Nc1cc(C2CC2)ncn1` was tested, and the growth was 25.2%. Molecule `Cc1cc2c(c(C)c1Cl)C(=O)/C(=C/c1cccc([N+](=O)[O-])c1)O2` has a growth of 80.6%. In the case of `COC(=O)c1c2c(c(C)[n+]([O-])c1C)C(=O)C=C(NCc1ccc(F)c(F)c1)C2=O`, the growth is reported as -53.1% (active). With `COc1cc(/C=C/C(=O)c2ccc(Nc3nc(NCCO)nc(N4CCOCC4)n3)cc2)cc(OC)c1OC` the growth was 24.1%. With `O=c1oc2ccc(Cl)cc2c(=O)n1-c1ccc(I)cc1F` the growth was -15.5% (active). In the case of `O=C(CN1C(=O)/C(=C\c2ccc(Cl)cc2)SC1=S)Nc1ncc(Cc2ccc(Cl)cc2)s1`, the growth is reported as 89.5%.
